Test results taken from PubChem BioAssay AID588856 (National Center for Advancing Translational Sciences (NCATS), 2011).
The whole screen tested about 410,000 compounds, of which about 3,100 (0.76%) were called active. Entries that show only a call come without a potency. Calls follow the shape of the dose curve; as a rule, active = well fitted cell-killing curve with a large enough effect; inactive = no such curve, though single readings can be large or run the other way. This excerpt belongs to a sample that is enriched for actives.
Potency is read from the fitted curve at half-maximal effect.

Assay: qHTS for Inhibitors of TGF-b: Cytotox Counterscreen
Conditions: HepG2 CAGA-GFP viability, ATP luminescence, 18 h; series mostly up to 46.1 µM
Summary of the method: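 CellTiter-Glo luminescence gave cytotoxicity after 18 hours at 37 degrees C. The cells were HepG2 CAGA-GFP in 1% FBS DMEM, stimulated with 500 pg/mL TGF-beta after compound addition. %Activity was normalised to no-cell wells (complete cell-killing) and DMSO (no toxicity), and curves were fitted and classified.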
With O=C(COc1cccc(F)c1)Oc1ccc(C(=O)c2ccccc2)cc1 the Potency was “inactive”. For O=C(Nc1ccc2c(c1)OCO2)c1cc(-c2cccc(Cl)c2)on1, the Potency was “inactive”. In the case of CCOc1ccc(OCC)c(NS(=O)(=O)c2ccc3[nH]c(=O)ccc3c2)c1, the Potency is reported as “inactive”. With CCOC(=O)Nc1ccc2c(c1)N(C(=O)CN1CCN3CCCC3C1)c1ccccc1CC2 (stereo not given) the Potency was “inactive”. For CCN(CC)S(=O)(=O)c1ccc(NC(=O)c2cccnc2Cl)c(NC(=O)c2cccnc2Cl)c1, the Potency was 12.6 µM (active). For CCn1c(SCC(=O)N/N=C/C=C/c2ccccc2[N+](=O)[O-])nnc1-c1ccccc1, the Potency was “inactive”. For Cc1cc(C)c2sc(NC(=O)c3ccc(S(=O)(=O)N4CCCC4)cc3)nc2c1, the Potency was “inactive”. For O=C(C1CCC(Cn2c(=O)c3sccc3n(Cc3ccccc3F)c2=O)CC1)N1CCCCC1 (stereo not given), the Potency was “inactive”. With CC(C)(C)C1CCC(NC(=O)c2cnn3c2NC(=C2CC2)C=C3C(F)F)CC1 (stereo not given) the Potency was “inactive”. In the case of COc1cc(-c2cc3n(C)c(C)c(CCC(=O)Nc4ccc(F)cc4)c(=O)n3n2)cc(OC)c1OC, the Potency is reported as “inactive”. For Cc1cccc(NC(=O)c2nc(S(=O)(=O)Cc3ccccc3)ncc2Cl)c1, the Potency was 11.2 µM (active). With CCOC(=O)c1c(C)[nH]c(C)c1C(=O)COC(=O)/C=C/c1cccc([N+](=O)[O-])c1 the Potency was “inactive”. With CC(C)(C)c1ccc(S(=O)(=O)Nc2ccc(O)c(Sc3nc4ccccc4s3)c2)cc1 the Potency was “inactive”. With O=C(Nc1ccccc1Cl)N1CCC(CN2CCCC2)CC1 the Potency was “inactive”. For Cc1ccc(CCNC(=O)Cn2c(-c3cccs3)cc3cc(F)ccc32)cc1, the Potency was “inactive”. In the case of CCCOc1ccc(C(=O)C(CCC(CNCC)C(=O)c2ccc(OCCC)cc2)CNCC)cc1 (stereo not given), the Potency is reported as 3.16 µM (active). With Cc1ccc(C)c(N2CCN(c3ccc4cc(S(=O)(=O)N5CCC(C)CC5)ccc4n3)CC2)c1 the Potency was “inactive”. For CC(C)(C)c1ccc(C(=O)NCC(c2ccco2)S(=O)(=O)c2ccc(F)cc2)cc1 (stereo not given), the Potency was “inactive”. In the case of CC(C)c1ccc(OCC(=O)N(Cc2ccc(N(C)C)cc2)C2CCS(=O)(=O)C2)cc1 (stereo not given), the Potency is reported as “inactive”. In the case of Cc1ccc(S(=O)(=O)N(C)C)cc1NC(=O)c1ccccc1Br, the Potency is reported as “inactive”. With COc1ccc(-c2nc3cnccn3c2NC(C)(C)CC(C)(C)C)cc1O the Potency was “inactive”. For Cc1ccc2nc(N3CCN(c4cccc(Cl)c4)CC3)c3nnnn3c2c1, the Potency was “inactive”. With CN(Cc1ccccc1)c1ncnc2onc(-c3ccc(F)cc3)c12 the Potency was “inactive”. In the case of CC(C)(C)c1ccc(C(=O)Nc2ccc3c(c2)CCCN3C(=O)c2cccs2)cc1, the Potency is reported as “inactive”. In the case of O=C(c1cccc(Br)c1)N1CCN(Cc2cc(=O)n3nc(-c4ccccc4)sc3n2)CC1, the Potency is reported as “inactive”. With O=C(O)C1=C/C(=C/C=[N+]2c3cc(O)c(O[C@H]4OC(CO)[C@@H](O)[C@@H](O)[C@@H]4O)cc3C[C@@H]2C(=O)[O-])C[C@H](C(=O)O)N1 (stereo not given in full) the Potency was “inactive”. For Fc1ccc(CSc2nc(NCc3ccccc3)c3ccccc3n2)cc1, the Potency was “inactive”. In the case of O=C(CSc1nc2nccnc2c(=O)n1CCc1c[nH]c2ccccc12)Nc1ccccc1F, the Potency is reported as “inactive”. In the case of Cc1ccc2c(=O)c(C(=O)c3ccc(Cl)cc3)cn(CC(=O)NC3CCCCC3)c2n1, the Potency is reported as “inactive”. In the case of CCOC(=O)c1c(NC(=O)c2cc(-c3ccc(Cl)cc3)on2)sc2c1CCCC2, the Potency is reported as “inactive”. With NC(N)=N/N=C/c1ccc(OCc2ccc(Cl)cc2Cl)cc1 the Potency was 14.1 µM (active). For O=S(=O)(c1ccc(Br)cc1)N1CCC(c2nc3ccccc3[nH]2)CC1, the Potency was “inactive”. In the case of O=C(Cn1c(=O)nc(-c2ccccc2)c2cc(Cl)ccc21)NCc1ccc(Cl)cc1, the Potency is reported as “inactive”. In the case of CSc1ncc(Cl)c(C(=O)Nc2ccc(S(=O)(=O)N3CCCC(C)C3)cc2)n1 (stereo not given), the Potency is reported as “inactive”. With CCc1ccc(OCCCn2c(CCCNC(=O)C3CCCCC3)nc3ccccc32)cc1 the Potency was “inactive”. With O=c1[nH]c(CCl)nc2cc(-c3ccc(Cl)cc3)sc12 the Potency was 4.47 µM (active). For CCCCCCCNc1ccc(/C=C/c2ccnc3ccccc23)cc1, the Potency was “inactive”. In the case of O=C(OCc1nc2ccccc2[nH]1)C1CCCCC1, the Potency is reported as “inactive”. For CC(Nc1nc(C(F)(F)F)nc2ccccc12)c1cccs1 (stereo not given), the Potency was 22.4 µM (active). In the case of COc1ccc2c(c1)c(=O)c(C(=O)c1ccccc1)cn2CC(=O)Nc1ccc2c(c1)OCCO2, the Potency is reported as “inactive”. In the case of CCOc1ccccc1CNC(=O)c1ccc2c(c1)nc1n2CCC(C)C1 (stereo not given), the Potency is reported as “inactive”. For Cc1cc2nc(-c3ccc(NC(=O)c4cc5ccccc5o4)cc3)oc2cc1C, the Potency was “inactive”. In the case of O=C(COc1ccc(-c2ccccc2)cc1)NN=C1CCCC1, the Potency is reported as “inactive”. In the case of Cc1cccc(NC(=O)c2ccc(COc3ccccc3[N+](=O)[O-])o2)n1, the Potency is reported as “inactive”. With NC(=O)COc1ccc(/C=N/NC(=O)C2CCCN2S(=O)(=O)c2ccc(Cl)cc2)cc1 (stereo not given) the Potency was “inactive”. For Cc1oc(-c2ccccc2F)nc1CN1CCC(C(=O)NCCc2ccc(Cl)cc2)CC1, the Potency was “inactive”. With COc1ccc(N2C(=O)CS(=O)(=O)C23C(=O)N(Cc2ccc(C)cc2)c2ccccc23)cc1Cl (stereo not given) the Potency was “inactive”. For CCOC(=O)[C@H]1[C@H]2COc3cc(OC)ccc3[C@@H]2N2C(=O)N(c3ccc(Br)cc3)C(=O)[C@@]12C, the Potency was “inactive”. With CCN(CCCCOC(=O)c1ccc(OC)c(OC)c1)C(C)Cc1ccc(OC)cc1 (stereo not given) the Potency was “inactive”. In the case of Cc1cccc(C)c1-n1ncc(C(=O)NCCCN2CCCCC2)c1C1CCN(C(=O)OC(C)(C)C)CC1, the Potency is reported as “inactive”. For CCOc1ccc(NC(=O)c2cc(S(=O)(=O)N3CCCC3)c[nH]2)cc1, the Potency was “inactive”. In the case of Cc1ccc(-c2cnc(C(O)c3cc(Cl)cc(Cl)c3)[nH]2)cc1 (stereo not given), the Potency is reported as “inactive”. With Cc1ccc(CN2CCC(CNC(=O)c3cnn(-c4ccccc4Cl)c3C3CCN(C(=O)OC(C)(C)C)CC3)CC2)cc1 the Potency was 17.8 µM (active). With CCCCCCC1(C)NC(c2ccc3c(c2)OCO3)=CC(c2ccccc2O)N1 (stereo not given) the Potency was “inactive”. In the case of COC(=O)c1ccc(NC(=O)CN(c2ccc(C)cc2)S(=O)(=O)c2c(C)n[nH]c2C)cc1, the Potency is reported as “inactive”. With CCn1cc(CN2CCC(C(=O)Nc3cccc(-c4cccc(Cl)c4)c3)CC2)c(C)n1 the Potency was 12.6 µM (active). In the case of COc1ccc(OC)c(CNC(=O)c2c3c(nc4ccccc24)C(=O)N(C2CCCCC2)C3)c1, the Potency is reported as “inactive”. For C[N+]1(CC(=O)c2cccs2)CCOCC1, the Potency was “inactive”. In the case of CC(C)(C)n1ncc2c(=O)n(Cc3ccc(C(=O)c4ccccc4)cc3)cnc21, the Potency is reported as “inactive”. For COc1cccc(CNC(=O)c2ccc3c(c2)N(Cc2ccc(C(F)(F)F)cc2)C(=O)c2ccccc2S3)c1OC, the Potency was “inactive”. With Oc1cccc2cc(-c3ccncc3)cnc12 the Potency was 2.82 µM (active). With O=C(NCCCN1CCN(c2ccc(F)cc2)CC1)Nc1ccc([N+](=O)[O-])cc1 the Potency was “inactive”. For CCc1ccc(C(CNc2nc(C(F)(F)F)nc3ccccc23)N(C)C)cc1 (stereo not given), the Potency was 20 µM (active). With Cn1c(=O)c(=O)n(C)c2cc(NC(=O)c3ccccc3Br)ccc21 the Potency was “inactive”. For COc1ccc(CCNC(=O)c2ccc(-n3c(C)cc4c3CCCC4)cc2)cc1OC, the Potency was “inactive”. In the case of COc1ccc(Cn2ccc3nc(C)c(C(=O)Nc4ccc(C)c(F)c4)cc3c2=O)cc1, the Potency is reported as “inactive”. In the case of CCCSc1ncc(Cl)c(C(=O)Nc2c(C(=O)Nc3ccccc3)oc3ccccc23)n1, the Potency is reported as “inactive”. With COc1ccccc1N1CCN(c2ncnc3onc(-c4cccc(Cl)c4)c23)CC1 the Potency was “inactive”. With NC(=O)Nc1ccc(/C=C/c2ccnc3ccccc23)cc1 the Potency was “inactive”. In the case of CCCn1c(SCC(=O)Nc2c(C)cccc2C)nnc1C(C)C, the Potency is reported as “inactive”. For CCCOc1ccc(NC(=O)CC2C(=O)N(c3ccccc3)C(=O)N2Cc2ccco2)cc1 (stereo not given), the Potency was “inactive”. With Cc1ccc(OCC(=O)Nc2ccc(NC(=O)c3cccs3)cc2)c(C)c1 the Potency was 1.12 µM (active). In the case of CCN(CC)c1ccc(/C=C/c2c(C)cnc3ccc(C)cc23)cc1, the Potency is reported as “inactive”. For Cc1ccc(C)c(N2CCN(Cc3nnc(-c4ccccc4)o3)CC2)c1, the Potency was “inactive”. For COc1cccc(-c2cc3nc(NCCOc4ccccc4Cl)n(C)c(=O)c3s2)c1, the Potency was “inactive”. In the case of CC(C)=CCCC1(C)C=Cc2c(ccc3c2[nH]c2cc(O)c(C)cc23)O1 (stereo not given), the Potency is reported as 15.8 µM (active). For O=C(Nc1ccc(S(=O)(=O)N2CCC(c3nc4ccccc4s3)CC2)cc1)c1ccccc1F, the Potency was “inactive”. In the case of CCCCCCn1nnc2sc(-c3ccccc3)cc2c1=O, the Potency is reported as “inactive”. With Cc1ccccc1CNC(=O)C1CCCN(S(=O)(=O)N(C)c2ccc(F)cc2)C1 (stereo not given) the Potency was “inactive”. For Cc1ccc(C)c(CNC(=O)c2cc3ccccn3n2)c1, the Potency was “inactive”. With O=C(COC(=O)c1ccccc1OCCOc1ccccc1)Nc1cccc(Br)c1 the Potency was “inactive”. With Cc1ccc(OCC(=O)OCc2cc(=O)n3nc(C4CC4)sc3n2)cc1 the Potency was “inactive”. In the case of COc1cccc(CNn2cn[nH]c2=S)c1OCc1ccccc1, the Potency is reported as “inactive”. With COc1ccc(/C=C/c2noc(-c3ccccc3O)n2)cc1OC the Potency was “inactive”. In the case of COC(=O)c1cc(S(=O)(=O)N2CCN(c3cc(Cl)ccc3C)CC2)c[nH]1, the Potency is reported as “inactive”. With COc1ccc(CNC(=O)C(Cc2ccccc2)n2cccc2)cc1 (stereo not given) the Potency was “inactive”. In the case of CCOc1ccc(N(Cc2ccccc2)C(=O)c2nc(S(C)(=O)=O)ncc2Cl)cc1, the Potency is reported as 3.55 µM (active). In the case of CCCCC(=O)N(C)c1c(CC)nc2c(OCc3ccc(Cl)cc3Cl)cccn12, the Potency is reported as 12.6 µM (active). With CCCC(=O)Nc1cc2nn(-c3ccccc3)nc2cc1C the Potency was “inactive”. In the case of C/C(=N\NC(=O)CC(C)C)c1c(C(F)(F)F)[nH]n(-c2nc3ccccc3s2)c1=O, the Potency is reported as 10 µM (active). With CCOc1ccc(OCC)c(NC(=O)c2cc(C)nc3c2c(C)nn3-c2cccc(Cl)c2C)c1 the Potency was “inactive”. With CCc1ccc(CNC(=O)C2CCN(c3nnc(C)c4c(C)n(-c5ccc(C)cc5)nc34)CC2)cc1 the Potency was “inactive”. With CCOc1cccc(C(=O)Nc2nnc(S(=O)(=O)N(C)c3ccc(C)cc3)s2)c1 the Potency was “inactive”. With COc1ccc(NC(=O)CCCN2C(=O)CCn3nc(-c4cn(C)c5ccccc45)cc32)cc1OC the Potency was “inactive”. For CC(C)(C)c1cc(C(=O)NN)n(Cc2ccc(Cl)cc2Cl)n1, the Potency was 12.6 µM (active). With COc1ccc(CCC(=O)NCCc2csc(-c3ccc(Cl)cc3)n2)cc1 the Potency was “inactive”. With Cc1cc(C)cc(OC(C)C(=O)Nc2nc3c(s2)CCCC3)c1 (stereo not given) the Potency was “inactive”. For CC(=O)Nc1c(C)nn(-c2ccccc2)c1N1CCC(C(=O)Nc2cc(Cl)ccc2C)CC1, the Potency was “inactive”. For Cc1[nH]c2ccccc2c1C(=O)C(=O)N(C)c1ccccc1, the Potency was “inactive”. For O=C(c1c(Cl)cccc1Cl)N1CCN(c2cccc3[nH]ccc23)CC1, the Potency was 0.447 µM (active).
